High-throughput results from PubChem.
Shown are actives, neighbours in structure and some others; about 7% of the full set was active somewhere.
USP28 inh: human USP28 deubiquitinase inhibition; Q96RU2; purified USP28, Ub-rhodamine cleavage fluorescence, 30 min; inhibition, % at 25 µM; hit rate 3% among 47,000
USP30 block: inhibitors of human USP30 deubiquitinase. inhibition, % at 25 µM. AID 1645860. purified USP30, Ub-rhodamine cleavage fluorescence. hit rate 5.3% among 47,000
Each line names hits and unclear results; the compound was inactive in the other large screens. Cut-off read from the data, not from the text of the source: active = inhibition above about 30%; inactive = the rest.

CCOc1ccc(C(=O)N2CCn3ncnc3C2)o1	none
Cc1ccc(C(=O)Nc2ccc(S(=O)(=O)N3CCCC3)cc2)cc1Br	USP28 inh 78, USP30 block 45
O=C(Nc1ccncc1)c1nn(-c2ccc(F)cc2)c2c1CCCCC2	none
CC1=C(C(=O)N2CCCCC2)C(c2ccc(Br)cc2)n2ncnc2N1 (stereo not given)	USP28 inh 46.8
O=C(c1ccccc1)c1c(-c2ccccc2)oc2ccc(NS(=O)(=O)c3ccc(Cl)cc3)cc12	none
COc1cc(C2CCN(S(=O)(=O)c3ccccc3)CC2)on1	none
COCCN1CCn2c1nc(-c1ccccc1)cc2=O	none
CCOC(=O)c1ccc(NC(=O)CN2C(=O)CSCC2=O)cc1	none
O=C(Nc1cnn(-c2ncncc2N2CCCCC2)c1)C1CC1	none
Cc1ccc(S(=O)(=O)N2CCN(S(=O)(=O)N3CCCCCC3)CC2)cc1	USP30 block 39.7
Cc1n[nH]c(C)c1CC(=O)NCc1nnc(-c2nccc3ccccc23)o1	USP30 block 34
COc1ccc(CC(=O)Nc2c(NCc3ccccc3)c3ccccc3oc2=O)cc1	USP28 inh 33.6, USP30 block 75.1
C[C@]12C(=O)N(c3cccc(C(=O)O)c3)C(=O)N1CCc1c2[nH]c2ccccc12	USP30 block 36.3
Cc1sc(NC(=O)CN2CCCCC2)nc1-c1ccc2c(c1)CCN2C(=O)c1cccc(F)c1	none
COc1ccnc(N2CCC(C3CCCCCN3C(=O)C3CC3)CC2)n1 (stereo not given)	none
COC(=O)c1cc2c(ccn2C)n1Cc1ccccn1	none
Cc1ccc(NC(=O)c2cn(Cc3ccccc3)nc2-c2cccnc2)cc1	USP28 inh 32
O=C(CN1CCc2ccccc2C1)N1CCOCC1	none
COc1ccnc2c1c(=O)n(CC(=O)NC1CCCCC1)c(=O)n2C	none
COc1ccc(CNC(=O)CN(C(=O)CCC(=O)Nc2ccccn2)c2ccc(OC)cc2)cc1	none
Cc1ccc(-n2ncc(C(=O)NCc3cccnc3)c2C2CCNCC2)cc1	none
COc1cc(C2CCN(C(=O)NC3CCOCC3)CC2)on1	none
N#Cc1ccc(S(=O)(=O)N2CCC(N3CCOCC3)CC2)cc1	none
Cc1cc(=O)n(CC(=O)Nc2ccccc2)c(-c2ccc(F)cc2)n1	none
O=C(NC1(c2nc(-c3ccncc3)no2)CCCCC1)C1CCCC1	none
O=C(c1ccc(-n2cccn2)nc1)N1CCC(c2ccn[nH]2)C1 (stereo not given)	none
O=c1[nH]c(=O)c2c(-c3ccc(-c4ccccc4)cc3)ccnc2[nH]1	USP30 block 45
Cc1noc(-c2ccnc(-n3cnc(C(=O)NC4CCCC4)c3)c2)n1	none
O=c1c2c(nc3cc(C4CC4)[nH]n13)CCN(Cc1cccc(F)c1)C2	none
O=C(Cn1cnc2cc([N+](=O)[O-])ccc2c1=O)Nc1ccc2c(c1)OCCO2	none
CCCCN(C)C(=O)c1cc2c(=O)n3cccc(C)c3nc2n1Cc1ccccc1	USP30 block 42
Clc1ccc(Cn2c(NCc3ccccc3Cl)nc3ccccc32)cc1	USP30 block 34
CCN(C(=O)Cn1cnc(S(=O)(=O)N2CCCC2)c1)c1ccccc1	none
COc1cccc(Nc2ncnc3c2c(C)c(C)n3-c2ccccn2)c1	none
O=c1c2[nH]c3ccc(F)cc3c2ncn1Cc1ccc2c(c1)OCO2	none
CN1CC2N(C(=O)NC3CCCC3)C3CCC2(CC3)OC1=O (stereo not given)	none
Cn1c(=O)c2c(nc3n(CCc4ccccc4)c(-c4ccccc4)cn23)n(C)c1=O	USP30 block 41.3
O=C1CCCC[C@]2(CN(C(=O)c3ccc(-n4cccn4)nc3)C[C@H]2c2ccc(F)cc2)N1	USP30 block 32.8
Cc1cccc(N2CCN(C(=O)CN3Cc4ccccc4C3=O)CC2)c1C	none
CCCC(=O)c1c[nH]c(C(=O)NCc2ccc(F)cc2)c1	USP28 inh 34.7
COc1cccc(NC(=O)CC2Sc3ccccc3NC2=O)c1 (stereo not given)	USP30 block 38.6
Cc1cc(C)c2c(-n3cccc3)c(C(=O)NCCc3ccc(S(N)(=O)=O)cc3)sc2n1	USP28 inh 80
CCC(NS(=O)(=O)c1ccc(S(=O)(=O)N2CCOCC2)cc1)C12CC3CC(CC(C3)C1)C2 (stereo not given)	USP30 block 33.5
Cc1ccc(Cl)cc1N1CCN(C(=O)CN2Cc3ccccc3C2=O)CC1	USP28 inh 47
O=C(Nc1ccc2[nH]ccc2c1)C1CCN(S(=O)(=O)c2ccccc2)CC1	USP30 block 45
COc1ccc(/C(C#N)=C\c2ccc3c(c2)OCO3)cc1	USP28 inh 33, USP30 block 35
CN(C)c1ccc(C2CC(c3ccc(Br)cc3)=NN2C(=O)CCC(=O)O)cc1 (stereo not given)	none
CCn1ccc2c(cc(C(=O)Nc3c(C)cccc3C)n2C)c1=O	none
Cc1[nH]c(C)c(S(=O)(=O)N2CCCC2)c1-c1nnc(C2CC2)o1	none
CCOC(=O)Cc1nc2ccccc2n(CC2CC2)c1=O	none
COc1ccccc1NC(=O)N1CCCN(Cc2ccc(F)cc2)CC1	none
CCc1nc(N2CCCC2=O)sc1C(=O)Nc1ccc(F)cc1	none
Cc1c(-c2nnc(-c3ccccn3)o2)nnn1-c1ccc(C(C)C)cc1	none
COc1ccc2cc(C(=O)N3CCC(C(C)C(=O)NCc4ccccc4)CC3)[nH]c2c1 (stereo not given)	none
OC(CNCc1ccccc1Cl)(c1ccccc1)c1ccc(F)cc1 (stereo not given)	none
CC(OC(=O)c1cccnc1SCC(=O)Nc1ccc2c(c1)OCO2)C(=O)c1c(N)n(C)c(=O)n(C)c1=O (stereo not given)	none
CC(C)(C)C(=O)CN1CCC2(CC1)Nc1ccccc1S(=O)(=O)N2	none
O=C(CSc1ccc2nnc(CCNS(=O)(=O)c3ccccc3)n2n1)N1CCCc2ccccc21	none
CCOc1cc(CNC(=O)Cc2c(C)n[nH]c2C)ccc1OC	none
CN(C)c1ccc(NC(=O)COC(=O)C2(c3ccc(F)cc3)CCCC2)cc1	none
CCCCc1nc(SCC(=O)Nc2ccc(Br)cc2)c2c3c(sc2n1)COC(C)(C)C3	none
Cc1nc(-c2noc3ccc(C(=O)N4CCCC4)cc23)co1	USP30 block 30.5
Cc1ccccc1C(=O)N1CCCC2(CCCC(=O)N2C)C1 (stereo not given)	none
COC(=O)c1ccccc1NC(=O)CSc1ncnc2c1oc1ccccc12	USP30 block 33
COc1cc(C(=O)OCc2ccc(O[C@@H]3O[C@H](CO)[C@@H](O)[C@H](O)[C@H]3O)cc2)ccc1O	none
COc1ccc(CC(=O)Nc2ccc(-c3cn4ccsc4n3)cc2)cc1OC	none
CS(=O)(=O)N(Cc1nc(-c2ccc3c(c2)OCCO3)no1)Cc1ccccc1F	none
CCCCCCCc1cc(OC(=O)c2c(CCCCCCC)cc(O)cc2O[C@@H]2O[C@H](CO)[C@@H](O)[C@H](O)[C@H]2O)cc(O)c1C(=O)O	USP28 inh 102.0, USP30 block 110.5
CCn1c(=O)c2ccccc2n(Cc2nc(-c3cccc(OC)c3)no2)c1=O	none
CC(=O)Nc1ccc(NC(=O)c2ccc(N3C(=O)N4CCc5c([nH]c6ccccc56)[C@@]4(C)C3=O)cc2)cc1	USP28 inh 30.6
Cc1ccc(C(=O)N2c3ncnn3C(c3ccccc3)CC2c2ccccc2)cc1 (stereo not given)	USP30 block 32
N#Cc1ccccc1NC(=O)COC(=O)C(Cc1c[nH]c2ccccc12)NC(=O)c1ccc(Cl)cc1 (stereo not given)	none
O=C(Cn1c(=O)n(CCCC(=O)NC2CCCC2)c(=O)c2cc(Cl)ccc21)Nc1cccc(F)c1	USP30 block 37
O=C(NCc1ccc(F)cc1)C1CCN(c2cnc3nccnc3c2)CC1	none
